# Screens (PubChem)
# Pf growth 48h: inhibits P. falciparum growth in the first generation, 48 h. AID 504832. 5.9% of 310,000 active. P. falciparum luciferase growth in erythrocytes, 48 h. Potency, µM (series often up to 28.7 µM), without a hit: at the highest dose activity change, negative = inhibition, most hits filed as inhibitors; also: potency is read from the fitted curve at half-maximal effect
#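 Growth was read as firefly luciferase luminescence after a 48 h, 37 C, 5% CO2 exposure of compounds to reporter-bearing P. falciparum cultures (0.1% parasitemia, 2% hematocrit final) in Albumax-supplemented RPMI 1640.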
# HCMV inh: blocks human cytomegalovirus replication | AID 1259415 | HFF cells, HCMV-luciferase reporter, 72 h; hits give low values | activity change, negative = inhibition, % at 57.5 µM | 4.5% of 410,000 active; in the data active = activity change below about -60%; inconclusive = no clear call, values can overlap the other calls; inactive = above about -39%
#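 Screen run at 2 compound doses on HFFs infected with reporter HCMV, MOI 1 PFU/cell. Luciferase activity from cell lysates at 72 h post infection gave inhibition relative to buffer-only and Salinomycin wells.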
# Lassa entry inh: inhibitors of Lassa virus binding or cell entry | Potency, µM (titrated, usually from 37.9 µM), without a hit: at the highest dose activity change, negative = inhibition, most hits filed as inhibitors | AID 540256 | Lassa virus pseudotype entry inhibition, cell reporter | 1.2% of 300,000 active; calls by dose curve; tested in HEK293 cells; also: potency is read from the fitted curve at half-maximal effect; nearly all actives have a fitted effect of over 50% in size
# Pf growth 96h: inhibits malaria parasite growth, 96 h | 6.9% of 320,000 active | Potency, µM (series often up to 28.7 µM), for the others: at the top dose activity change, negative = inhibition, hits mostly inhibitors | AID 504834 | P. falciparum luciferase reporter growth, 96 h; also: potency is read from the fitted curve at half-maximal effect
#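 Luminescence readout: decreased luciferase signal marks inhibited growth of reporter-expressing P. falciparum in infected red cells (2% hematocrit, 0.05% parasitemia final), exposed to compound two generations (96 h, 37 C, 5% CO2).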
# MARV entry inh: Marburg virus entry inhibition. Marburg virus pseudotyped entry inhibition, cell reporter. Potency, µM (doses to about 37.8 µM), inactives show at the highest dose activity change, negative = inhibition, most hits filed as inhibitors. 1.8% of 300,000 active. AID 540276; calls by dose curve; tested in HEK293 cells; also: potency is read from the fitted curve at half-maximal effect
# HCV inh: inhibitors of hepatitis C virus infection; 3.4% of 340,000 active; Potency, µM (titrated, usually from 41.8 µM), inactives show top-dose activity change, negative = inhibition, hits mostly inhibitors; Huh7.5.1 HCVcc-Cre infection, luciferase reporter, 44 h; AID 651820; also: potency is read from the fitted curve at half-maximal effect
#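 Cells (1,000/well) were plated 4 h before compound, then infected with HCVcc-Cre virus (~0.5 moi). After 44 h further culture, infection was read as luciferase luminescence following a 15 min substrate incubation at room temperature.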
# An asterisk follows results filed as active; ? = inconclusive; . = no result shown; + = active, no number; [ ] = dose if it differs, or a comment. In the library only some 14% were active in any assay of this set; here they are far more common. Unless noted, calls follow the shape of the dose curve; as a rule, active = well fitted inhibition curve with a large enough effect; inconclusive = small, poorly fitted or top-dose-only effect, or another doubt; inactive = no such curve, though single readings can be large or run the other way. % is scaled to controls: 0 for no effect and ±100 for the full control effect.
SMILES,Pf growth 48h,HCMV inh,Lassa entry inh,Pf growth 96h,MARV entry inh,HCV inh
CCOC(=O)Cc1csc(NC(=O)C(CC(C)C)NC(=O)C2CCCCC2)n1 (stereo not drawn),?,-35.9,.,?,.,14.1µM*
COc1cc(/C=C/C(=O)O)ccc1OS(=O)(=O)c1c(C)c(C)cc(C)c1C,10.4µM*,-11.5,.,-71.0%,.,11.9%
CCN(c1ccccc1)S(=O)(=O)c1ccc2c(c1)N(C(C)=O)CCS2,-9.5%,-40.0,.,?,.,-1.0%
Cc1ccc(NC2CCCN(C(=O)C3CCCC3)C2)cc1C (stereo not drawn),20.6%,-3.0,?,13.1µM*,-5.5%,10.1%
COc1ccccc1NS(=O)(=O)c1cc([N+](=O)[O-])ccc1N/N=C/c1c[nH]c2ccccc12,?,-31.1,-3.9%,.,?,15.8µM*
O=C(C[n+]1ccccc1)N/N=C/c1cc(Br)cc(Br)c1O,?,.,-27.6%,?,6.3%,31.2%
CCCc1cc(=O)oc2cc(C)cc(OCC(=O)NCc3ccncc3)c12,9.28µM*,-26.7,.,8.28µM*,.,-9.8%
CCOC(=O)N1CCN(C(=O)c2cccn3c(=O)c4sccc4nc23)CC1,27.2%,36.9,-0.4%,2.33µM*,-16.1%,6.9%
O=C1Nc2ccccc2C12OC1CCCCC1O2 (stereo not drawn),11.7µM*,-30.1,-14.9%,3.7µM*,-2.3%,6.7%
COc1ccc(CC(=O)Nc2cccc(-c3nnc(-c4ccccc4)o3)c2)cc1OC,?,?,7.3µM*,.,4.61µM*,6.31µM*
CCN1CCN(c2csc3ccc(Br)cc3c2=O)CC1,.,4.6,21.1%[46.1 µM],.,.,.
COc1ccc(C(=O)NN(C)c2nc(C(F)(F)F)nc3ccccc23)cc1,?,-98.6*,?,?,?,-2.7%
Cc1ccc2[nH]c3c(=O)n(CC(=O)N4CCCCC4)ncc3c2c1,.,4.4,-4.1%[46.1 µM],.,.,.
O=C(NCc1ccc2c(c1)OCO2)c1ccc2c(c1)N(Cc1ccccc1F)C(=O)c1ccccc1S2,.,-8.3,?,.,.,.
CCN1CCN(c2nc3c(C)cccn3c(=O)c2/C=C(\C#N)S(=O)(=O)c2ccc(C)cc2)CC1,13.0%,60.1,9.1%,4.15µM*,9.3%[46.1 µM],-1.6%
Cc1ccc2nc(Cl)c(/C=N/NC(=O)[C@H]3C[C@@H]3c3ccccc3)cc2c1,?,17.8,?,2.08µM*,-8.8%,?
Cc1c(C(=O)N2CCC2)oc2c(F)cccc12,.,-18.9,6.8%,.,2.1%,4.5%
COCCNC(=O)CN1C(=O)c2cccnc2Oc2ccc(Cl)cc21,.,+,2.5%[46.1 µM],.,.,.
Cc1c(Cl)cccc1NC(=O)Nc1nnc(N2CCCCCC2)s1,.,7.0,-12.4%[46.1 µM],.,-18.9%[46.1 µM],.
CCOC(=O)N1CCN(C(=O)c2ccc3nc4ccsc4c(=O)n3c2)CC1,1.6%,38.6,.,8.28µM*,.,1.4%
Cn1c(N=Nc2ccccc2)nc2ccccc21,0.738µM*,-28.8,?,0.262µM*,?,?
CC(C)Cc1nc(SCC(=O)N2CCCCC2)c2c(=O)n(C)c(=O)n(C)c2n1,9.9%,?,.,52.8%,.,25.1µM*
O=S(=O)(c1ccc(NC(=S)NCc2ccncc2)cc1)N1CCCCC1,?,-64.7*,8.8%[46.1 µM],1.7%,?,3.0%
Cn1c(N)c(C(=O)COC(=O)/C=C/c2ccc(F)cc2)c(=O)n(C)c1=O,?,-4.0,0.6%,?,-0.5%,?
Cc1[nH]c2ccccc2c1C(=O)C(C)OC(=O)c1ccc(NC(=O)CC#N)cc1 (stereo not drawn),3.7µM*,7.7,?,3.29µM*,7.2%,-26.2%
SMILES,Pf growth 48h,HCMV inh,Lassa entry inh,Pf growth 96h,MARV entry inh,HCV inh
Nc1ccc2nc(COc3ccccc3)[nH]c2c1,49.0%,-6.0,.,7.38µM*,.,3.5%
COc1ccc(OC)c2sc(N3CCN(C(=O)c4ccc5ncsc5c4)CC3)nc12,11.7µM*,-31.9,?,?,?,?
C#CCOCCOCCOCCNc1nc(N2CCN(C(=O)CCCCCCCCCCNC(=O)[C@@H](CCSC)n3cc(CCO)nn3)CC2)nc(N2CCN(C(=O)CCCCCCCCCCNC(=O)[C@H](CCSC)n3cc(CCO)nn3)CC2)n1,0.329µM*,?,.,0.294µM*,.,3.8%
O=C(O)c1ccc(COc2ccc3ccccc3c2/C=C2/NC(=O)N(Cc3ccc(F)cc3)C2=O)cc1,8.28µM*,5.0,-12.7%,31.8%,?,22.8%
CC(=O)Nc1ccc(OCC(=O)c2ccc(C)cc2C)cc1,?,-23.5,-16.4%,.,11.8%,4.9%
COc1ccccc1Cn1c(CNS(=O)(=O)c2ccc3c(c2)CCCC3)nc2cccnc21,.,-25.7,?,.,.,.
Cc1csc2nc(O)c(C(=O)NCC3CCCO3)c(=O)n12 (stereo not drawn),?,44.5,0.2%,-4.0%,11.5%[46.1 µM],0.7%
Cc1ccc(CNC(=O)CSc2nc(=O)n3ccc(C)cc3n2)cc1,.,19.7,.,.,.,.
COc1ccc(NC(=S)N2CCC3CC2c2c(Cl)cccc23)c(OC)c1 (stereo not drawn),.,-24.3,.,.,.,.
CCOCCOC(=O)c1[nH]c2c(c1C)C(=O)CC(c1cccs1)C2 (stereo not drawn),?,-81.3*,?,52.6%,?,16.9%
CCCCNC(=O)CSc1nc2cc3c(cc2c(=O)n1CCCCCC(=O)NCc1ccc(OC)cc1)OCO3,.,-21.2,6.3%[46.1 µM],.,.,.
COc1ccc(OCCNC(=O)c2ccccc2OCC(=O)N2CCCCC2)cc1,?,7.3,-0.2%,9.8%,3.3%,?
Cc1ccc(CCNC(=O)c2ccc3c(Cl)c4c(nc3c2)CCCC4)cc1,.,-23.8,-13.5%[46.1 µM],.,9.4%[46.1 µM],.
COc1ccc(Cl)cc1NC(=O)CSc1nnc(Cc2ccc(C)cc2)c(=O)[nH]1,6.4%,-14.3,-7.1%[46.1 µM],1.4%,-6.3%,1.2%
CCC12C(=O)C(CC)(C(c3ccccc3)=C1c1ccccc1)[C@@H]1C(=O)N(c3ccccc3)C(=O)C12 (stereo partly drawn),2.08µM*,-60.6*,-1.9%,?,?,14.1µM*
Cc1ccc(/C=N/NC(=O)c2cccc(NC(=O)c3ccccc3Cl)c2)o1,-7.0%,0.0,-2.2%[46.1 µM],1.17µM*,14.1%[46.1 µM],-17.1%
CCOC(=O)/C(=N\Nc1ncnc2ccccc12)c1ccc(C)cc1,170.1%,150.0,1.12µM*,407.5%,?,0.3%
CCCn1c(SCC(=O)O)nc2ccccc21,25.0%,24.3,1.2%,31.8%,2.5%,19.9%
O=C(Nc1ccccc1F)c1ccc(CN2CCc3ccccc3C2)cc1,4.9%,?,.,-3.3%,.,11.2µM*
CN(C)/C=C1/N=C(c2ccccc2)OC1=O,38.2%,0.6,?,.,?,-10.0%
